Experiment [1] is described as follows: reducers of endogenous Her2 protein level, primary screen, SKBR3 breast tumor cells, AlphaScreen, ATP viability (AID 461;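 active = Her2 level under about 52% in both replicate screens, with viability over 70% of control, limit read from the data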;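 for Her2 level: lower value means less Her2 protein in the cells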;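 for viability: percent of carrier control wells set as 100% viability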). The following applies: 18-24 h, measured here: SKBR3 viability, ATP luminescence, at 10 µM. Background: Bead proximity is the source of the signal in Alpha formats.
Experiment [2] has as its target Receptor tyrosine-protein kinase erbB-2 (Homo sapiens) (UniProt P04626). The description is as above. The following applies: 18-24 h, at 10 µM, stronger effect = lower value.
The nature of experiment [3]: SK-BR-3 cell growth inhibitors, pilot screen, 24 h, human (AID 572).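 Note: compound exposure lasted between 18 and 24 h rather than exactly 24 h; 100% = carrier-treated control wells.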 The note with it: SK-BR-3 viability, CellTiter-Glo luminescence, at 10 µM, stronger effect = lower value.
A short description of experiment [4]: HUVEC growth inhibition – cell-based, human, primary screen (AID 575;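 active = viability at or below 30% in both replicate assays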;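 note: 100% = median of untreated cell wells with 0.1% DMSO on each plate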). The following applies: HUVEC proliferation, CellTiter-Glo luminescence, 72 h; at 10 µM; stronger effect = lower value. Background: Cellular ATP, detected with luciferase, serves as a proxy for viable cell number.
A short description of experiment [5]: growth inhibitors of H69AR lung tumor, primary screen, human, duplicate replicates (AID 580;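 active = viability at or under a set limit in both replicates, limit being median viability minus 3 SD, cut at about 48% in these data, passing the limit was not always enough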;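 note: 100% = mean luminescence of untreated wells and 0% = no signal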). The note with it: H69AR lung tumor cells viability, ATP luminescence, 72 h; at 10 µM; stronger effect = lower value.
Experiment [6] in a line: reversal of MRP1-mediated doxorubicin resistance, pilot screen, H69AR cells, doxorubicin co-treatment (AID 601;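 active = viability loss from added drug above about 55%, and viability with drug at most 40%, in both replicates, limit read from the data, passing the limit was not always enough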). The following applies: CellTiter-Glo, 72 h, at 10 µM; for differential viability (reversal): stronger effect = higher value.
Experiment [7] can be described thus: 384-well plate pilot, post-Golgi transport modulator project, inhibition of yeast transport mutant growth (AID 636; in the data active = inhibition above about 31%). The following applies: absorbance 615 nm, about 18 h, stronger effect = higher value.
A short description of experiment [8]: growth suppression of yeast trafficking mutant, preliminary HTS, modulators of trafficking downstream of Golgi apparatus project, 1536-format plate, OD 615 nm (AID 637; in the data active = inhibition above about 30%). The following applies: yeast transport mutant growth, absorbance 615 nm, 18 h; stronger effect = higher value.
Experiment [9] is described as follows: OD615 S. cerevisiae growth inhibition, permissive medium, pilot counter-assay, permissive growth control for S. cerevisiae lifespan shortening project (AID 705;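 active = growth inhibition above 25% in both replicates, a cutoff set 3 SD above the mean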). The note with it: OD615, 24 h, at 10 µM, stronger effect = higher value.
Experiment [10] in a line: Restrictive medium S. cerevisiae growth inhibition, OD615, pilot screen of yeast lifespan reduction project, restrictive growth control (AID 706;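 active = growth inhibition above a set limit, 3 SD over mean compound inhibition, in both replicates, cut at about 43% in these data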;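 note: modified DeaD lifespan yeast strain shifted to restrictive glucose medium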). The note with it: OD615, 48 h, at 10 µM, stronger effect = higher value.
Experiment [11] can be described thus: viability gain of MRP-1-high H69AR cells under doxorubicin, pilot screen, MRP-1 activator project, CellTiter-Glo, duplicate (AID 807;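 active = viability increase at or above a cutoff of the median across tested compounds plus 3 SD, cut at about 8.5% in these data, passing the limit was not always enough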;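 note: compound pretreatment 18-22 h then 72 h combined with doxorubicin; 0% = doxorubicin alone and 100% = vehicle without doxorubicin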). The note with it: H69AR viability with doxorubicin, CellTiter-Glo luminescence; at 10 µM; stronger effect = higher value.
Experiment [12] can be described thus: growth suppression of PTEN-deleted HCT116, pilot screen, cell-based, HCT116 clonal line, CellTiter-Glo (AID 824;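 active = viability at or below 27.92% in each of two runs, the all-compound median minus 4 SD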;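 note: 0% = 20 µM Hyamine control and 100% = vehicle cell control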). The following applies: 60 h, at 10 µM, stronger effect = lower value.
Experiment [13] in a line: inhibitors of the yeast RAM network, pilot screen, dse1pr::URA3 reporter, 5-FOA selection (AID 869;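 active = inhibition over a set limit, the all-compound mean plus 3 SD, in both replicate runs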;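 note: 0% = DMSO wells with no growth and 100% = 10 µM 1-NA-PP1 with full growth; RAM network block rescues cells from 5-FOA so hits raise OD615 growth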). The note with it: S. cerevisiae dse1pr::URA3 5-FOA growth, OD615, 2 d; at 10 µM; stronger effect = higher value; strain carries analog-sensitive mutant Cbk1 kinase.
A short description of experiment [14]: RAM signaling pathway blockade in yeast – S. cerevisiae, Pdr1DBD-CYC8 efflux-inhibited sensitized strain, primary screen (AID 1298;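 active = RAM network inhibition above 8.4% in each of two replicates, 3 SD over the compound average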;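 note: 0% = DMSO untreated cells without growth and 100% = 10 µM 1-NA-PP1 full growth; higher means more yeast growth rescued from 5-FOA killing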). The following applies: S. cerevisiae cbk1-as DSE1-URA3 strain, 5-FOA growth OD615, 2 d; at 50 µM; stronger effect = higher value.
Experiment [15] is described as follows: growth suppression of beta-catenin knockout HCT116, pilot screen, human colon tumor cells (AID 823;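 active = cell viability at or below a set limit in both duplicate runs, the limit being the all-compound median minus 4 SD, cut at about 23% in these data, passing the limit was not always enough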;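 note: 0% = wells killed by 20 µM Hyamine and 100% = untreated DMSO cell wells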). The note with it: CellTiter-Glo, 60 h, at 10 µM, stronger effect = lower value.
[16] abbreviates: H69AR cells + 2 uM doxorubicin, measured here: viability with 2 uM doxorubicin, stronger effect = lower value.
The mark [17] stands for this setting: H69AR cells, compound alone cytotoxicity.

Results filed as inconclusive are left out. The source made the active and inactive calls.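 Rule for the calls, unless noted: active = viability at or below 10% of carrier control in both of two separate runs; inconclusive = viability at or below 10% in only one of the two runs; inactive = the rest.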

Chain of Receptor tyrosine-protein kinase erbB-2 (Homo sapiens) (P04626 whole entry, looked up): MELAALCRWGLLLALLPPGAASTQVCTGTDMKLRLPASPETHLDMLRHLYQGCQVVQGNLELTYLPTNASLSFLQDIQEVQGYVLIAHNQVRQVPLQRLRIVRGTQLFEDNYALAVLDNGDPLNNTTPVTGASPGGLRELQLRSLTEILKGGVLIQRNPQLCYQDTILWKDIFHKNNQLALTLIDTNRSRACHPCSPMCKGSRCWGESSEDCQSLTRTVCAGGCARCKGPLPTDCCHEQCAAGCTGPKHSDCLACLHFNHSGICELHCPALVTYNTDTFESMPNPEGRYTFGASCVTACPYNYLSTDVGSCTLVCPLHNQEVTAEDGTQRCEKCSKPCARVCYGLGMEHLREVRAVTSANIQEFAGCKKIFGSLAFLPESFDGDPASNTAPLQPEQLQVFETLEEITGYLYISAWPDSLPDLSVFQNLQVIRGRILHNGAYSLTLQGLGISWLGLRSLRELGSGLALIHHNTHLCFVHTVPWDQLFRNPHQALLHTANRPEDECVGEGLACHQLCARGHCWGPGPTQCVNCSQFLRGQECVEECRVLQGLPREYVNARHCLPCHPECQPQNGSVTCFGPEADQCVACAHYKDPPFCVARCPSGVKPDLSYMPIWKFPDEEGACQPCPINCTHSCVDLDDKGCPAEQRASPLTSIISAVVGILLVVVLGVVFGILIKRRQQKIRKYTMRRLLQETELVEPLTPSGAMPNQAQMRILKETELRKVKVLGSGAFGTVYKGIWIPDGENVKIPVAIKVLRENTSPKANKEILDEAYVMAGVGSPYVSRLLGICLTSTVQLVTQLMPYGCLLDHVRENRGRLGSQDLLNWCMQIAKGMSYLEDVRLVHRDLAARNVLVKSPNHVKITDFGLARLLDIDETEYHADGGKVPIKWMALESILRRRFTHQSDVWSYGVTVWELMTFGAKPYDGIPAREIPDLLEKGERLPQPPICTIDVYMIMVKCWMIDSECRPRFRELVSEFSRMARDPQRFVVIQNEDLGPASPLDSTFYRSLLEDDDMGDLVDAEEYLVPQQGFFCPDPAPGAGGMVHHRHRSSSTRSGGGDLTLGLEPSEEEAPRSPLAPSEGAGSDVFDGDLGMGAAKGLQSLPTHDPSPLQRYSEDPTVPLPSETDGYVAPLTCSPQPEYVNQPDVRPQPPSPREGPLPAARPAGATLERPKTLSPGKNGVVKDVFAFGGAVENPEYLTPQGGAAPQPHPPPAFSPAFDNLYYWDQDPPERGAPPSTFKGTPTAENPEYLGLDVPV

For the molecule `O=C1NC(=O)C(CC(=O)N(Cc2ccco2)C2(C(=O)NC3CCCC3)CCCCC2)N1` (stereo unspecified), the viability in [1] was 99.5%; in experiment [3], 99.5% (inactive); in experiment [4], 106% (inactive); in experiment [5], 92.6% (inactive); in experiment [6] (setting [16]), 94.1%; in [6] (setting [17]) it was 92.6%. Further, the viability in [12] was 89% (inactive). Further, the Her2 level in experiment [2] was 116% (inactive). In experiment [6] (H69AR cells + 2 uM doxorubicin), the differential viability (reversal) was -1.5% (inactive). The inhibition in [7] was -7.95% (inactive); in experiment [8], -6.51% (inactive); in experiment [13] it was 0.975% (inactive). For the same molecule, the growth inhibition is -7.63% (inactive) in experiment [9] and -4.51% (inactive) in experiment [10]. The viability increase in experiment [11] was -3.06% (inactive). Besides, the RAM network inhibition in experiment [14] is -0.51% (inactive).
For the molecule `Oc1cccc(C=NCc2ccccc2)c1O`, the viability in experiment [1] was 78%; in experiment [3], 78% (inactive); in experiment [4], 67.3% (inactive); in experiment [6] (setting [16]), 77%; in experiment [6] (setting [17]) it was 51%; in [15], 71% (inactive). The viability in experiment [12] is 72.2% (inactive). The Her2 level in experiment [2] was 82.5% (inactive). Also, in experiment [6] (H69AR cells + 2 uM doxorubicin), the differential viability (reversal) was -26% (inactive). Further, the inhibition was -0.39% (inactive) in experiment [7], -0.5% (inactive) in experiment [8] and -0.21% (inactive) in experiment [13]. Also, the growth inhibition in experiment [9] is 83.7% (active); in experiment [10], 97.5% (active). In experiment [11], the viability increase is -3.97% (inactive). Also, the RAM network inhibition in [14] is -1.18% (inactive).
As for `CN1C(=O)C(O)(CC(=O)c2ccccc2O)c2cc(Br)ccc21` (stereo unspecified), the viability was 103% in experiment [1]; 103% (inactive) in experiment [3]; 45.5% (inactive) in [4]; 27% (active) in [5]; 51.3% in experiment [6] (setting [16]); 27% in experiment [6] (setting [17]). Besides, the Her2 level in [2] was 85.5% (inactive). Further, the differential viability (reversal) in [6] (H69AR cells + 2 uM doxorubicin) is -24.3% (inactive). Further, the values for the inhibition in [7], in experiment [8] and in [13] were -4.53% (inactive), 4% (inactive) and -0.67% (inactive), respectively. Moreover, the growth inhibition in experiment [9] was -2.37% (inactive); in experiment [10], 18% (inactive). Further, the viability increase in experiment [11] is -6.06% (inactive). The RAM network inhibition in experiment [14] is -2.32% (inactive).
In the case of `CCOc1ccc(N(CC(=O)Nc2cccc(OC)c2)S(=O)(=O)c2c(C)noc2C)cc1`, the viability in experiment [1] is 91.5%; in experiment [3], 91.5% (inactive); in experiment [4], 72.4% (inactive); in experiment [6] (setting [16]) it was 76.3%; in [6] (setting [17]) it was 59.6%; in [15] it was 71.8% (inactive). In experiment [12], the viability is 70.9% (inactive). Further, the Her2 level in [2] is 95% (inactive). Moreover, in experiment [6] (H69AR cells + 2 uM doxorubicin), the differential viability (reversal) was -16.7% (inactive). Moreover, the inhibition in [7] is -4.4% (inactive); in experiment [8], -7.38% (inactive); in experiment [13] it was -0.41% (inactive). For the same molecule, the results for the growth inhibition in experiment [9] and in experiment [10] were -11.5% (inactive) and 3.05% (inactive), respectively. In [11], the viability increase was -4.75% (inactive). In addition, the RAM network inhibition in experiment [14] is 4.24% (inactive).
With `Cc1noc(/C=C/N(C)C)c1S(=O)(=O)N1CCCC(C(=O)NC2CCCCC2)C1` (stereo unspecified), the viability in experiment [1] is 99%; in [3], 99% (inactive); in experiment [4] it was 75.7% (inactive); in experiment [5] it was 88.6% (inactive); in experiment [6] (setting [16]) it was 105%; in experiment [6] (setting [17]), 88.6%. The viability is 93% (inactive) in experiment [15] and 88.4% (inactive) in experiment [12]. For the same molecule, the Her2 level in experiment [2] was 99.5% (inactive). Further, in experiment [6] (H69AR cells + 2 uM doxorubicin), the differential viability (reversal) was -16.5% (inactive). In addition, the inhibition in experiment [7] is -3.07% (inactive); in [8], -3.5% (inactive); in [13], 0.78% (inactive). Besides, the growth inhibition in experiment [9] is 2.12% (inactive); in [10], -9.03% (inactive). Moreover, in experiment [14], the RAM network inhibition was 5.71% (inactive).
With `O=C(CCS(=O)(=O)c1cccc2nsnc12)NCc1ccccc1`, the viability is 93.5% in experiment [1]; 93.5% (inactive) in experiment [3]; 91.2% (inactive) in [4]; 106% (inactive) in experiment [5]; 88.9% in experiment [6] (setting [16]); 106% in [6] (setting [17]). Moreover, the viability in experiment [12] was 105% (inactive). Further, the Her2 level in [2] is 116% (inactive). Further, the differential viability (reversal) in experiment [6] (H69AR cells + 2 uM doxorubicin) is 17.4% (inactive). The inhibition in [7] was -3.01% (inactive); in [8], -4.6% (inactive); in experiment [13] it was 1.31% (inactive). The growth inhibition was -12.7% (inactive) in [9] and -4.2% (inactive) in experiment [10]. Moreover, the viability increase in experiment [11] is -2.9% (inactive). In addition, the RAM network inhibition in [14] was 1.65% (inactive).
Regarding `O=C(CSC1=NCCS1)NCc1ccco1`, the viability in [1] was 84%; in experiment [3], 84% (inactive); in experiment [4], 80.6% (inactive); in experiment [5] it was 90.1% (inactive); in [6] (setting [16]), 88.8%; in [6] (setting [17]), 90.1%. The viability in [12] is 100% (inactive). In [2], the Her2 level was 108% (inactive). Also, the differential viability (reversal) in experiment [6] (H69AR cells + 2 uM doxorubicin) was 1.28% (inactive). Besides, the inhibition in [7] is -0.54% (inactive); in experiment [8] it was 26.5% (inactive); in experiment [13], 2.73% (inactive). The growth inhibition in experiment [9] is 6.88% (inactive); in [10], 47.7% (active). Besides, the viability increase in [11] was -3.56% (inactive). Further, the RAM network inhibition in experiment [14] is 3.89% (inactive).
In the case of `C=CCn1c(COc2ccc(CC)cc2)nnc1SC/C(O)=C(\C#N)c1nc2ccccc2[nH]1`, the viability in experiment [1] is 86.5%; in experiment [3], 86.5% (inactive); in experiment [4] it was 59.8% (inactive); in [5], 106% (inactive); in [6] (setting [16]), 107%; in experiment [6] (setting [17]) it was 106%. The viability in experiment [15] was 92.6% (inactive); in [12] it was 91.3% (inactive). For the same molecule, the Her2 level in experiment [2] is 88% (inactive). Also, the differential viability (reversal) in experiment [6] (H69AR cells + 2 uM doxorubicin) was -1.07% (inactive). For the same molecule, the inhibition in [7] is -0.92% (inactive); in experiment [8] it was -6% (inactive); in [13], 2.46% (inactive). For the same molecule, the growth inhibition in experiment [9] is 1.15% (inactive); in experiment [10], 0.59% (inactive). In addition, the RAM network inhibition in [14] was 6.17% (inactive).
`COCCn1c(SCC(=O)N2CCc3ccccc32)nc2c(c1=O)SC(C)C2` (stereo unspecified): the viability in [1] is 77%; in experiment [3] it was 77% (inactive); in [4], 67.8% (inactive); in experiment [5], 78.8% (inactive); in experiment [15], 94.1% (inactive); in experiment [12] it was 94.3% (inactive). In addition, the Her2 level in experiment [2] is 104% (inactive). The results for the inhibition in [7], in experiment [8] and in [13] were -3.87% (inactive), -2% (inactive) and 0.465% (inactive), respectively. Further, the growth inhibition in experiment [9] is 6.33% (inactive); in [10], 13.2% (inactive). In [11], the viability increase was -2.72% (inactive). The RAM network inhibition in [14] is 6.03% (inactive).

Broadly, the viability is a read-out of living cells in per cent, often relative to untreated cells. A word on the inhibition: it is the relative decrease from the control value, in per cent.
